Source: PubChem BioAssay AID504333 (National Center for Advancing Translational Sciences (NCATS), 2011)
Among all 360,000 compounds or so, about 16,000 (4.4%) were called active. Inconclusive results (about 9%) are left out. Calls come from the whole dose curve; as a rule, active = well fitted inhibition curve with a large enough effect; inconclusive = small, poorly fitted or top-dose-only effect; inactive = no such curve, though single readings can be large or run the other way. What follows is part of a selection rich in actives, with near analogues and random picks from the rest.

These compounds were tested against Bromodomain adjacent to zinc finger domain protein 2B (Homo sapiens) (UniProt Q9UIF8) (assay: qHTS Assay for Inhibitors of BAZ2B). Conditions: AlphaScreen BAZ2B-H3K14Ac peptide displacement; series mostly up to 114 µM; activity change, negative = inhibition: at the top concentration.
Method in brief: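 Inhibition is scored as reduced AlphaScreen emission. The BAZ2B/b-H3(5-23)K14Ac complex (50 nM each) in PBS pH 7.4, 0.01% Tween-20 meets compound (up to 110 uM) for 30 min at RT before bead addition.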
% is set by controls: 0 for no effect and ±100 for the full control effect; potency is the fitted concentration of half-maximal effect.
Note: nearly all actives have a fitted effect of over 60% in size.

Sequence of Bromodomain adjacent to zinc finger domain protein 2B (Homo sapiens) (Q9UIF8 whole entry, looked up, the tested form may be a part): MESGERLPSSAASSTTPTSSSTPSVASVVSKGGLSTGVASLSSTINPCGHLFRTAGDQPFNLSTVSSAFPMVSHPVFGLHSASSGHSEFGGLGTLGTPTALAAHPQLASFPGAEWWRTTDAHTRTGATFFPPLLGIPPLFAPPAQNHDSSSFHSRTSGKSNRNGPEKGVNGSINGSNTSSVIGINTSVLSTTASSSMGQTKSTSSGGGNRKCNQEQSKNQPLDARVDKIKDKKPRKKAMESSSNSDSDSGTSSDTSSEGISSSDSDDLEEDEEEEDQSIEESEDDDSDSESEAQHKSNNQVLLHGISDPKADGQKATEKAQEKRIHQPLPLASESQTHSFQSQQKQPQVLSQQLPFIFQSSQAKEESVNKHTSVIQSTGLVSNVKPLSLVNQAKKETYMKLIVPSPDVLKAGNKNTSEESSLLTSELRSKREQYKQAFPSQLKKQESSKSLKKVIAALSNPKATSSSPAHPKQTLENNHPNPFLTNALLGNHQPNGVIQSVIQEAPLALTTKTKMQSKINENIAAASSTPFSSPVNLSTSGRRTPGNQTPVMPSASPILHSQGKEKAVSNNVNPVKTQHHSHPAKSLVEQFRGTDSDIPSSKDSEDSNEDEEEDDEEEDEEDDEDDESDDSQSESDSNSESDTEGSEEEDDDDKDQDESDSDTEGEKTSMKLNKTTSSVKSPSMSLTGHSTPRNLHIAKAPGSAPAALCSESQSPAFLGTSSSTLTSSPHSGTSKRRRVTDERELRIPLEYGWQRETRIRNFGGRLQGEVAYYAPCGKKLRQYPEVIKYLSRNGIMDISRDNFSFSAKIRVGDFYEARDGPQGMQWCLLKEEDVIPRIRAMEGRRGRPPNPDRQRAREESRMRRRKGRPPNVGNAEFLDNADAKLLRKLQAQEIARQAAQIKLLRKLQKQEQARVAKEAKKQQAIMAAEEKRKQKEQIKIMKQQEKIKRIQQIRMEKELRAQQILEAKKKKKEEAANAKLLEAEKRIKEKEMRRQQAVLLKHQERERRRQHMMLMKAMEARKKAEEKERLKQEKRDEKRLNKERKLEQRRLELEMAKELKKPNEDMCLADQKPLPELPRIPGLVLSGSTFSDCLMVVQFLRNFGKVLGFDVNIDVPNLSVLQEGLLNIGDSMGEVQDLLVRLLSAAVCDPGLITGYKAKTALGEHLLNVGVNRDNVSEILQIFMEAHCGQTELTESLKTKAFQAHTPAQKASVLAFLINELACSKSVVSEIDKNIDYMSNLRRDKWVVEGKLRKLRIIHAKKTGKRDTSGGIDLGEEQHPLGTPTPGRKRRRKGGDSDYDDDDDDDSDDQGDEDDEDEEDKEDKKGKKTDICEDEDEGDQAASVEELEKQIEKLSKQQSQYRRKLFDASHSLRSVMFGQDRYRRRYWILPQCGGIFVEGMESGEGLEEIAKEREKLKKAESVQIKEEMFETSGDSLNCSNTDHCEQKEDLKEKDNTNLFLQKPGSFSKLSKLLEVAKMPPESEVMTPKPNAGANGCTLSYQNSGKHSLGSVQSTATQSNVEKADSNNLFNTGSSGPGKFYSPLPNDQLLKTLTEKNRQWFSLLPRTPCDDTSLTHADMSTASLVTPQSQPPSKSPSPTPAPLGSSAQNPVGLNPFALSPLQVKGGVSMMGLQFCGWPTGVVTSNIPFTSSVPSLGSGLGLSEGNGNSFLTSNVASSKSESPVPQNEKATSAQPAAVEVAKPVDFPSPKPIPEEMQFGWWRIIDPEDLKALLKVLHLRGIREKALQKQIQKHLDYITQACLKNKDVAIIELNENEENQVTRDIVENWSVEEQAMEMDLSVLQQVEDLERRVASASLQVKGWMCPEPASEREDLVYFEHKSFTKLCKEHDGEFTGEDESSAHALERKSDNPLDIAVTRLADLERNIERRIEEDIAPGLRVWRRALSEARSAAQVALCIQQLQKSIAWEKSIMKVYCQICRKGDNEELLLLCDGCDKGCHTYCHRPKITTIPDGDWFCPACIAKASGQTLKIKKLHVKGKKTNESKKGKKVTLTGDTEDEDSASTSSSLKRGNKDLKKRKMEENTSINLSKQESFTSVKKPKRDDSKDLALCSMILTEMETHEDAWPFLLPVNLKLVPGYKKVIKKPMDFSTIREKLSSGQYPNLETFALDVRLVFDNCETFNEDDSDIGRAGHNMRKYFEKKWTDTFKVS

| Structure (SMILES) | activity change, negative = inhibition | Potency |
| --- | --- | --- |
| CC(NC(=O)c1cc2c(=O)n3ccccc3nc2n(C(C)C)c1=N)c1ccccc1 (centres undefined) | 1.9% (inactive) | – |
| CN(C(=O)CSc1nc2ccccc2n1Cc1ccccc1C#N)c1ccccc1 | -36.5% (inactive) | – |
| CCOC(=O)c1scc(-c2ccc(C)cc2)c1S(=O)(=O)Nc1cc(C)ccc1C | -8.58% (inactive) | – |
| COc1cc(C(=O)NCCS(=O)(=O)N2CCN(c3ccccc3)CC2)cc(OC)c1OC | -20% (inactive) | – |
| COc1cc(Cl)ccc1Nc1ncc(C(=O)N2CCN(c3ccccc3OC)CC2)c2ccccc12 | -3.95% (inactive) | – |
| COc1ccc(C(=O)Nc2ccccc2C(=O)N2CCN(c3ccccc3)CC2)cc1 | -20.7% (inactive) | – |
| CCOc1ccc(-c2nonc2NC(=O)c2oc3ccc(C)cc3c2C)cc1OCC | 1.66% (inactive) | – |
| O=C1N/C(=C/c2cccn2-c2ccccc2)C(=O)N1c1cccc(Cl)c1 | -0.902% (inactive) | – |
| CCOc1ccc(C2c3[nH]c4ccccc4c3CCN2Cc2cccn2-c2ncccn2)cc1 (centres undefined) | – | 28.2 µM (active) |
| O=C(COc1ccccc1Cl)Nc1ccc2nc(SCC(=O)N3CCCC3)sc2c1 | -8.22% (inactive) | – |
| COC(=O)c1ccccc1NC(=O)C(Cc1ccccc1)N1Cc2ccccc2C1=O (centres undefined) | -0.606% (inactive) | – |
| Fc1ccc(CN2CCc3nc(Nc4ccccc4)ncc3C2)cc1F | -24.7% (inactive) | – |
| COc1ccc(NC(=O)NC(C)c2c(-n3cccc3)sc(C)c2C)cc1OC (centres undefined) | – | 35.5 µM (active) |
| COc1cc(C(=O)N(Cc2ccc(C(C)C)cc2)C2CCS(=O)(=O)C2)cc(OC)c1OC (centres undefined) | 2.98% (inactive) | – |
| CCCn1c2ccccc2c2cnn(CC(=O)NCCCOC(C)C)c(=O)c21 | -7.08% (inactive) | – |
| CCOc1ccc(CCNC(=O)CN(c2ccc(C)cc2)S(=O)(=O)N(C)C)cc1OCC | 1.55% (inactive) | – |
| CCOc1cccc2c1N[C@@H](c1ccc(C(=O)O)cc1)[C@H]1CC=C[C@@H]21 | – | 15.8 µM (active) |
| CCCNc1ncnc2c1c(-c1ccccc1)cn2-c1ccc(OCC)cc1 | -26.2% (inactive) | – |
| CNc1ccc(-c2nc(-c3ccco3)no2)cc1[N+](=O)[O-] | 2.85% (inactive) | – |
| O=C1CCCC(O)=C1N=Nc1ccc(S(=O)(=O)N2CCOCC2)cc1 | – | 79.4 µM (active) |
| COc1cccc(OCCCN2CCCCCC2)c1 | – | 56.2 µM (active) |
| O=C(CCn1c(=O)c2ccccc2n(Cc2ccc(Cl)cc2)c1=O)NCc1ccc2c(c1)OCO2 | 2.09% (inactive) | – |
| COc1ccc(-c2nc3scc(CCNS(=O)(=O)c4cc(F)ccc4OC)n3n2)cc1OC | -14.6% (inactive) | – |
| CC1=Nc2cc(C(=O)NCc3ccc(C)cc3)ccc2Sc2ccc(Cl)cc21 | -12.7% (inactive) | – |
| CCC(CC)C(=O)N1CCN(c2cccc(C)c2C)CC1 | -21.9% (inactive) | – |
| C=C1c2c(Cl)ccc(O)c2C(O)=C2C(=O)[C@]3(O)C(O)=C(C(N)=O)C(=O)[C@@H](N(C)C)[C@@H]3[C@@H](O)C12 (some centres undefined) | – | 2.82 µM (active) |
| COc1ccc(CCNC(=O)C(=O)NCC(c2ccco2)S(=O)(=O)c2cccs2)cc1OC (centres undefined) | 3.47% (inactive) | – |
| COc1ccccc1CN1CCC(CNC(=O)c2cnn(-c3cccc(Cl)c3)c2C2CCN(C(=O)OC(C)(C)C)CC2)CC1 | 4.39% [at 57.1 µM] (inactive) | – |
| CCOc1ccccc1NC(=O)c1ccc2c(c1)CCN2S(=O)(=O)c1ccc(C)cc1 | -25.9% (inactive) | – |
